Hit rate of the full screen: of about 310,000 compounds, about 14,000 (4.5%) showed an effect of 50% or more. The effect is printed as a negative number. Shown is part of a subset that was picked to be rich in strong results.
Each molecule was assayed against human ether-à-go-go-related gene (hERG) potassium channel (human, UniProt Q12809) (assay: primary screen, population patch clamp on CHO cells stably expressing hERG; higher = less effect of the substance).
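Note: peak tail current of the secondary pulse compared with the same well before compound.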

Sequence of human ether-à-go-go-related gene (hERG) potassium channel (Q12809 whole entry, looked up): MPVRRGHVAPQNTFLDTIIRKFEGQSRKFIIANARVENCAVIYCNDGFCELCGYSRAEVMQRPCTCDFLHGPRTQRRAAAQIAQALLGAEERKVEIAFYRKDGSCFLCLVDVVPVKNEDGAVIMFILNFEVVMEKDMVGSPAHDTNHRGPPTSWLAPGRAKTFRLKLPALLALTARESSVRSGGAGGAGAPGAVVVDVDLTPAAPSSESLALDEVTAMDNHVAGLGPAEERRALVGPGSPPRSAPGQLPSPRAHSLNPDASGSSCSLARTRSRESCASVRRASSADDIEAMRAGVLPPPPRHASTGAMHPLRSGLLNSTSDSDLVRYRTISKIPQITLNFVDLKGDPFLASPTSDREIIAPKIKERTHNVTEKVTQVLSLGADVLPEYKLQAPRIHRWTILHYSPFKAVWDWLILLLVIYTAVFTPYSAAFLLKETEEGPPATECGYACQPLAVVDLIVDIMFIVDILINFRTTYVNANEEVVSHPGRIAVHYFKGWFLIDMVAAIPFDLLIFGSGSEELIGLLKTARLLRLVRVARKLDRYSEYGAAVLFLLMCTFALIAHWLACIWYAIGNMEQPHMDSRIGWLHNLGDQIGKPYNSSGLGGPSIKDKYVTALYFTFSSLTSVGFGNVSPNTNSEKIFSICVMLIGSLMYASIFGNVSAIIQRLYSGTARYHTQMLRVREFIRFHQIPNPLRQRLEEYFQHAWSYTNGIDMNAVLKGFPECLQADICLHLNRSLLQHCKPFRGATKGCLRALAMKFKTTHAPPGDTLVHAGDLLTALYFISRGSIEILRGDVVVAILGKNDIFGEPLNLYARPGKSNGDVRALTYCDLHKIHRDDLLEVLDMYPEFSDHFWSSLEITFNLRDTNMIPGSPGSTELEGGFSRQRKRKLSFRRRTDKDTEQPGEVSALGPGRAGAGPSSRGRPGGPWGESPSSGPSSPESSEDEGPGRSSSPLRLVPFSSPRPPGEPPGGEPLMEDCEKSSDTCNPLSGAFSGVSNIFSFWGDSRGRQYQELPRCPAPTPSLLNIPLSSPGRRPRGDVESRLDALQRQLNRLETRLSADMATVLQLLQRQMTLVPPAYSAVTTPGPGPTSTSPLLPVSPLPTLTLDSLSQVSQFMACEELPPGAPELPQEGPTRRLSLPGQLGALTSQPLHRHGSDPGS

Row | SMILES | hERG current change (%, negative = inhibition) at 10uM [%]
1 | O=C(CCn1c(=O)[nH]c2ccsc2c1=O)N1CCN(c2ccc([N+](=O)[O-])cc2)CC1 | -35.2
2 | O=C(Cn1c(=O)[nH]c2ccccc2c1=O)N1CCN(Cc2ccc3c(c2)OCO3)CC1 | 0.172
3 | CCOC(=O)c1c(CSc2ccccc2)n(C)c2ccc(O)c(CN3CCOCC3)c12 | -46.3
4 | COc1cc2nc(CN3CCN(S(=O)(=O)c4ccc(C)c(C)c4)CC3)[nH]c(=O)c2cc1OC | -16.8
5 | CC(=O)N1c2ccc(S(=O)(=O)N3CCC(C(=O)NC4CCC(C)CC4)CC3)cc2CC1C (centres unmarked) | 17.3
6 | COc1ccc(C(=O)NCC(=O)N/N=C/c2ccco2)cc1OC | 25.9
7 | O=C(OCc1ccc(Br)cc1)c1cccnc1 | -5.96
8 | CCOc1ccc(Nc2oc(-c3ccco3)nc2C#N)cc1 | -1.69
9 | Cc1cccc2c3c([nH]c12)CCN(C)C3 | 10
10 | COc1ccc(/C=N/NC(=O)c2ccc(C)cc2)cc1CN1CCN(c2ccc(F)cc2)CC1 | -69.8
11 | COc1cc(C(Nc2ccc3c(c2)OCO3)C(=O)NC2CCCCC2)cc(OC)c1OC (centres unmarked) | -61.7
12 | N#Cc1cn(-c2ccccc2)nc1-c1ccc2c(c1)OCCO2 | 11.8
13 | CC1CCN(c2c(NCc3ccc(C(=O)N4c5ccccc5CC4C)cc3)c(=O)c2=O)CC1 (centres unmarked) | -13
14 | Cc1cccc(Nc2nc3c(S(=O)(=O)c4ccccc4)nnn3c3ccccc23)c1C | 12.6
15 | CCOC(=O)c1cc2c(=O)n3ccccc3nc2n(Cc2ccco2)c1=NC(=O)c1ccccc1OCC | -50
16 | COc1ccc(NC(=O)c2cn(-c3ccccc3)nc2SC)cc1 | -8.55
17 | CN(Cc1ccccc1)C(=O)C1CCN(S(C)(=O)=O)CC1 | 16.1
18 | COC(=O)C1=C(C)NC(C)=C(C(=O)OC)C1c1ccccn1 | 5.81
19 | O=C(NC1CCN(Cc2ccccc2)CC1)c1cncc(Br)c1 | -64.1
20 | O=C(c1ccc(F)c(F)c1)N1CCC2(CC1)NCCc1[nH]cnc12 | 10.3
21 | COc1ccc(OC)c(NC2=C(Cl)C(=O)N(Cc3ccccc3)C2=O)c1 | 5.06
22 | COC(=O)c1ccccc1NC(=O)N1CCN(C(=O)c2ccco2)CC1 | -25
23 | CCCCC1(C(=O)OC)NC(c2ccc(O)cc2)C2C(=O)N(c3ccccc3)C(=O)C21 (centres unmarked) | 2.03
24 | Oc1cccnc1Sc1cccc(C(F)(F)F)c1 | 18.6

Row | SMILES | hERG current change (%, negative = inhibition) at 10uM [%]
25 | COc1ccc(C(=O)C2CCCN(C(=O)c3noc4c3CCCC4)C2)cc1F (centres unmarked) | -39.9
26 | CCOC(=O)C1(CC2CCCCO2)CCN(Cc2cn[nH]c2-c2cccc(F)c2)CC1 (centres unmarked) | -53.9
27 | Cc1ccc2c(c1)c1c3n2CCN(CCC(=O)O)C3CCC1 (centres unmarked) | -3.49
28 | Cc1nc2c(cnn2-c2ccccc2)c(=O)n1/N=C/c1ccccc1 | 11.9
29 | COC(=O)c1ccccc1S(=O)(=O)N1CCC(C(=O)OC(C)C(=O)NC(N)=O)CC1 (centres unmarked) | 29.7
30 | CCC(C)COC(=O)C(C#N)c1nc2ccccc2nc1N1CCCCC1 (centres unmarked) | -1.25
31 | COc1ccc(CCNC(=O)Cn2cccc2C(=O)c2ccccc2C)cc1OC | -16.3
32 | CC(C)=C1C2CCC1C(C(=O)Nc1sc(C)c(-c3ccc(C(C)C)cc3)c1C(N)=O)C2C(=O)O (centres unmarked) | -22.5
33 | CCOc1ccc(NC(=O)CN(C)C(=O)c2ccc(N3CCCCC3)c([N+](=O)[O-])c2)cc1OCC | -57.6
34 | CCCOc1ccc(NC(=O)C2CC(=O)N3CCCN=C3S2)cc1 (centres unmarked) | -11
35 | COc1ccc(/C=N/NC(=O)c2ccoc2C)cc1O | -4.47
36 | CC1(C)NC(=O)N(CC(O)CN(c2ccccc2)S(=O)(=O)c2ccc([N+](=O)[O-])cc2)C1=O (centres unmarked) | -13.7
37 | COCCSc1ccccc1C(=O)NCc1cccnc1 | 18.7
38 | CCc1ccc(NC(=O)C[n+]2cc(-c3ccc(C)cc3)n3c2CCC3)cc1.[Cl-] | -63.1
39 | O=S(=O)(c1ccccc1)N1CCN(C/C=C/c2ccccc2)CC1 | -22
40 | O=C(Cn1nc(CNc2ccc(Cl)cc2)[n+]2c1CCCCC2)c1ccc(Br)cc1.[Br-] | -61.6
41 | Cc1c(NC=C(C#N)C#N)c(=O)n(-c2ccccc2)n1C | 35.5
42 | CC(C)Cn1c(N)c(C(=O)NCCN2CCOCC2)c2nc3ccccc3nc21 | -72.7
43 | COc1ccc(Cn2c(=N)c(C(=O)NC3CCCCC3)cc3c(=O)n4ccccc4nc32)cc1 | -68.9
44 | COc1ccc(N(Cc2cc3cc(OC)ccc3[nH]c2=O)S(=O)(=O)c2ccc(NC(C)=O)cc2)cc1 | 5.64
45 | N#Cc1ccc(OCC(=O)N2CCN(S(=O)(=O)c3cccs3)CC2)cc1 | -72.1
46 | O=C(NCC1CCCCC1)C1(CC2CC(c3cccc(Br)c3)=NO2)CCNCC1 (centres unmarked) | -24.1
47 | COC(=O)c1cccc(S(=O)(=O)N2CCOCC2)c1 | 6.61

From publication PMC4336329 (PLoS ONE, 2015)
